Laboratory results reported in PubChem BioAssay AID1347077 (National Center for Advancing Translational Sciences (NCATS), 2019).
Out of some 44,000 compounds screened, fewer than 10 were called active. Only a sample is shown. A number with no mark means an inactive call. Calls follow the shape of the dose curve; as a rule, active = well fitted activation curve with a large enough effect; inconclusive = small, poorly fitted or top-dose-only effect, or another doubt; inactive = no such curve, though single readings can be large or run the other way.

Biological target: Beta-2 adrenergic receptor (Homo sapiens) (UniProt P07550)
Assay: qHTS assay of beta-arrestin-biased ligands of beta2-adrenergic receptor: NCGC Sytravon Library Screen;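 also: 0% = DMSO and full agonism = EC100 isoproterenol or metaproterenol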
Settings: HTLA Tango cells, beta-arrestin recruitment, luciferase luminescence, 18 h; series mostly up to 46.1 µM; activation: at the top concentration
Description: The concept of biased agonism is an emerging concept of molecular pharmacology which proposes that seven transmembrane receptors (7TMRs) or G protein-coupled receptors (GPCRs), exist in multiple signaling conformations and complexes and that ligands (either agonists or antagonists) can induce signaling biased responses for distinct signal transduction cascades. […] Furthermore, accumulating evidence over the last decade has drawn attention to a novel function of beta-arrestins as signal transducers that scaffold various signaling molecules upon activation of 7TMRs. […] This beta-arrestin-biased signaling presumably leads to distinct physiological outcomes from those by G protein activation. Additionally, the active receptor conformations which prefer on this beta-arrestin signaling are likely different from those activating G protein signaling. […] The goal of this screening project will be to discover and optimize novel beta-arrestin-biased ligands for beta2-AR signaling. A luminescent cell-based assay for beta2-AR-mediated agonism, known as the Tango assay, has been validated in which ligand binding of a recombinant beta2-AR and subsequent recruitment of a recombinant beta-arrestin lead to the release of the transcriptional activator tTA, which upregulates transcription of a tTA-responsive luciferase gene. […] Compounds from the NCGC Sytravon Library collection were screened as a concentration-titration series that ranged from 46 microM to 0.6 nM. NIH Molecular Libraries Probe Production Network [MLPCN] NIH Chemical Genomics Center [NCGC] MLPCN Grant: Fast-track/HHSN271700800025C PI: Bryan Roth and Bob Lefkowitz
Tango cells were dispensed into white, solid, tissue-culture-treated 1536-well plates at 1500 cells/well in DMEM, containing 1% fetal bovine serum (FBS). Then, 23 nL of compounds or DMSO were delivered to each well using a pin tool. Plates were incubated at 37 degrees C, 5% CO2 for 18 hr. Then 2.5 uL luminescent substrate mix (in-house prepared: 150 mM Tris-Cl, pH 7.6, 3 mM MgCl2, 1% Triton X-100, 5 mM DTT, 0.5 mM CoA, 0.15 mM ATP, 0.44 mM D-luciferin, final concentrations) was added to each well. Plates were then incubated for 15 minutes at room temperature, and subsequently measured on a ViewLux plate reader for luminescent signal using a clear filter with a 10 second exposure and 2x binning. The %Activity was determined from the corrected luminescence values. […] Concentration-response curves were fitted to the signals arising from the resulting luminescence. The concentration-effect curves were then classified based on curve quality (r2), response magnitude and degree of measured activity, and compounds were subsequently categorized based on their curve class.

Chain of Beta-2 adrenergic receptor (Homo sapiens) (P07550 whole entry, looked up): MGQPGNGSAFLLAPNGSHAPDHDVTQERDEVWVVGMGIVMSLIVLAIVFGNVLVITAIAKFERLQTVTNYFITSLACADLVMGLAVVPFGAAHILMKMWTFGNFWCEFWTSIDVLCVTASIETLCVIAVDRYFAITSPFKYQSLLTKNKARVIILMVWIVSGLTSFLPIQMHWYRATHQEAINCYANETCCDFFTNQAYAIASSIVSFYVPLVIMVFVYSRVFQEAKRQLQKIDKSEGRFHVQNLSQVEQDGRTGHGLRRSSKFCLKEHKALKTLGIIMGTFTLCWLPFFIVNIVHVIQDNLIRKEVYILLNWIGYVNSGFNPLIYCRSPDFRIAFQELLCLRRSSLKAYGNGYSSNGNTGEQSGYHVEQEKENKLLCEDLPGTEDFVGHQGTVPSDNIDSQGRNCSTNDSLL

SMILES | activation
OCc1cnc(SCc2ccc(F)cc2)n1Cc1ccc(F)cc1 | -1.11%
CCOc1cc2[nH]c(=O)n(Cc3ccc(C(=O)NCCN(CC)CC)cc3)c(=O)c2cc1OCC | -2.85%
COc1ccc(Nc2ncc3c(n2)CCN(C(=O)OC(C)(C)C)C3)cc1 | -1.93%
CCOC(=O)CNC(=O)c1cc2c(=O)n3cccc(C)c3nc2s1 | 0.42%
COC(=O)c1ccc(NC(=O)CCc2c(C)nn(-c3ccc(N4CCCC4)nn3)c2C)cc1 | 0.407%
CC(=O)N1CCCc2cc(S(=O)(=O)N3CCC(C(=O)NCc4ccc(C)cc4)CC3)ccc21 | -0.216%
O=C1CC(c2ccc(F)cc2F)c2cc3c(cc2N1)OCO3 (stereo not drawn) | 0.79%
COc1cccc(NC(=O)CSc2cc(=O)n(C)c3ccc(Cl)cc23)c1 | 0.89%
CC(=O)c1cccc(NC(=O)c2nc(-c3ccccc3)n(-c3cccc(C)c3)n2)c1 | -1.39%
O=C(Nc1ccc2nc(SCC(=O)N3CCCc4ccccc43)sc2c1)c1ccc(Cl)cc1 | -4.59%
COc1ccc(NC(=O)c2cc3cc(C)ccc3n2C)cc1 | -4.51%
CCc1ccc(NC(=O)CN2CCSc3ccc(S(=O)(=O)N4CCCC4)cc32)cc1 | 2.13%
O=c1cc2nc(-c3ccccc3)nc(SCCOc3ccc(Cl)cc3)n2[nH]1 | -1.33%
CCc1ccc(Sc2cc(C(=O)NCCCOC(C)C)c3ccccc3n2)cc1 | 5.47%
Cn1c(=O)c2c(nc(NCCc3ccccc3)n2Cc2ccccc2Br)n(C)c1=O | 0.853%
O=C(CSc1ncc(S(=O)(=O)c2ccc(Br)cc2)c(=O)[nH]1)Nc1ccc2c(c1)OCCO2 | -1.59%
CCN1CCN(c2cc(C)c3cc(NC(=O)c4cc(Cl)ccc4OC)ccc3n2)CC1 | -0.147%
Cc1cccc(-n2c(=O)c3c(c4cc(C)ccc4n3C)n(CC(=O)Nc3ccccc3Cl)c2=O)c1 | 0.368%
CCc1ccccc1NC(=O)CSc1nc(C)c(C(=O)Nc2ccccc2)c(-c2ccc(Cl)cc2)c1C#N | -0.211%
O=C(NCc1ccccc1Cl)C1=Cc2cc(Br)ccc2OC1 | -0.0504%
COC(=O)C1=C(c2ccccc2)c2ccccc2S(=O)(=O)N1CC(=O)Nc1ccccc1C(F)(F)F | -2.12%

SMILES | activation
Cc1ccc2cccc(NC(=O)c3cccc4ccccc34)c2n1 | 0.459%
CC(C)OCCCn1c(SCC(=O)c2ccccc2)nc2c(sc3ccccc32)c1=O | -3.59%
CCC(C)Nc1oc(-c2ccc(COc3ccc(Cl)cc3)o2)nc1C#N (stereo not drawn) | -4.1%
Cc1ccc(NC(=O)c2nc(S(=O)(=O)Cc3cccc(C)c3)ncc2Cl)cc1 | -1.39%
COc1ccc(C2C(=O)N(C3CCCCCC3)CC(=O)N2CCc2ccc(Cl)cc2)cc1OC (stereo not drawn) | -0.695%
CCOC(=O)c1cnc2c(C)cc(Cl)cc2c1NCCc1ccc(OC)c(OC)c1 | -2.28%
Cc1cccc(CC(=O)Nc2cccc(-c3cn4cccnc4n3)c2)c1 | 0.528%
Cc1cc(C)cc(NC(c2nnc(-c3cccc(F)c3)o2)c2ccc(F)cc2Cl)c1 (stereo not drawn) | -2.14%
Cn1nnnc1SCCCNCc1cccc(OCc2ccc(Cl)cc2)c1 | -4.7%
COCCn1c(CCC(=O)Nc2cc(C)ccc2C)nc2cccnc21 | -2.56%
O=C(CSc1oc(-c2ccccc2)nc1S(=O)(=O)c1ccc(Br)cc1)NC1CCCCC1 | 0.602%
COc1ccccc1CNC(=O)CCCCn1c(=O)c2ccccc2n(CC(=O)Nc2cc(Cl)ccc2C)c1=O | -1.9%
COc1cccc(CNC(=O)Cc2csc3nc(-c4ccccc4)cn23)c1 | -0.157%
Cn1c(COc2ccccc2C(C)(C)C)nc2ccccc21 | 0.351%
Cc1ccc(CNC(=O)CSc2c(C)cnc3c2c(=O)n(C)c(=O)n3C)cc1 | -3.91%
Cc1ccc(CN2CCC(CNC(=O)c3cnn(-c4ccc(C)cc4)c3C3CCN(C(=O)OC(C)(C)C)CC3)CC2)cc1 | -0.676%
CSc1nc(=O)c2c(n1C)NC(=O)CC2c1ccccc1OC(C)C (stereo not drawn) | -3.09%
COc1ccc(-c2c(C)c3ccc(O)c(CN4CCCC4)c3oc2=O)cc1OC | 4.22%
COc1ccccc1NC(=O)c1oc2ccccc2c1NC(=O)COc1ccccc1OC | 1.24%
CC(=O)N1CCc2cc(S(=O)(=O)NC(Cc3ccccc3)C(=O)NCc3ccc(C)cc3)ccc21 (stereo not drawn) | 0.236%
O=C1Cc2cc(S(=O)(=O)Nc3ccc(OC(F)(F)F)cc3)cc3c2N1CCC3 | -0.19%

SMILES | activation
CC1CCCN(c2nc3c(S(=O)(=O)c4ccc(C(C)C)cc4)nnn3c3ccsc23)C1 (stereo not drawn) | 0.103%
Cc1ccc(CSc2nc3ccsc3c(=O)n2CCC(C)C)cc1 | -2.67%
CCOc1ccccc1CNC(=O)C1CCCN(S(=O)(=O)c2ccc3c(ccn3C)c2)C1 (stereo not drawn) | 1.37%
Cc1ccc2c(=O)cc(C(=O)Nc3sc4c(c3C(=O)NCc3cccnc3)CCCC4)oc2c1 | -0.248%
COc1ccc(C(=O)Nc2ccc3nc(N4CCCCC4)cc(C)c3c2)cc1OC | 0.327%
COC(=O)CC1Oc2ccccc2-n2cc(-c3ccccc3)nc21 (stereo not drawn) | 0.516%
CCOC(=O)c1cc(-c2ccc(OC)c(S(=O)(=O)Nc3ccc(OC)cc3OC)c2)on1 | 1.94%
Cc1cccc(NC(=O)c2ccc3nc(C(C)C)oc3c2)c1C | 0.235%
COc1ccc(Cl)cc1-n1c(CCC(=O)O)ccc1-c1ccc(C)cc1 | 0.64%
O=C(Nc1ccccc1F)C(c1ccccc1)N1Cc2ccccc2C1=O (stereo not drawn) | -0.457%
Cc1ccc(-c2cc(N)n(Cc3cccc(Cl)c3)n2)cc1 | 0.672%
Cc1nc(SCC(=O)N2CCN(c3ccccc3)CC2)[nH]c(=O)c1C | 0.294%
Cc1ccc(C)c(N2CCN(C(=O)C3CCC(CNS(=O)(=O)c4cccs4)CC3)CC2)c1 (stereo not drawn) | -1.22%
CCOc1ccc(CNCCSc2nnnn2C)cc1 | 0.552%
NS(=O)(=O)c1ccc(NC(=O)C(=O)Nc2ccc3nc4n(c(=O)c3c2)CCCCC4)cc1 | -2.66%
CCc1ccc(-n2nnc(-c3nc(-c4ccccc4)no3)c2C)cc1 | -0.41%
COc1cccc(CNc2nccn(-c3ccc(OC)c(OC)c3)c2=O)c1 | 0.0673%
COc1ccc(NC(=O)CSc2nc3ccccc3[nH]2)cc1 | -2.24%
CC(C)c1ccc(NC(=O)C2CCN(c3nc(-c4ccc(C(C)C)cc4)no3)CC2)cc1 | -0.161%
CCOc1cccc2cc(-c3cn4c(n3)sc3cc(C)ccc34)c(=O)oc12 | -2.89%
CCc1cc2c(cc3c(=O)n(CC(=O)NCc4cccc(Cl)c4)nc(CC)n32)s1 | 0.858%
